G9a inh = qHTS Assay for Inhibitors of Histone Lysine Methyltransferase G9a | 350,000 compounds, 8.8% hits | Potency, µM (series often up to 102 µM), usual class: inhibitors | Histone-lysine N-methyltransferase EHMT2 (Homo sapiens), Q96KQ7 | AID 504332, 2011 | G9a H3K9 monomethylation, AlphaScreen, 2 h; note: nearly all actives have a fitted effect of over 75% in size
Target sequence (Q96KQ7 913-1193 limits assumed): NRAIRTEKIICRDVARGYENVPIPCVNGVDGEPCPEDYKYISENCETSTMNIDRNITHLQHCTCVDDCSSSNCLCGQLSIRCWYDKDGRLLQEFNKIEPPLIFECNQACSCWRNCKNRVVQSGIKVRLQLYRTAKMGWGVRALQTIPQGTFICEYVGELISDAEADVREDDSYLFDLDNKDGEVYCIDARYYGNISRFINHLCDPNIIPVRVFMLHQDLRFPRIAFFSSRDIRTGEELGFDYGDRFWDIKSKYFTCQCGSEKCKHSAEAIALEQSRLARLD
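Step 1: enzyme (final 20 nM) with compound, 15 min RT. Step 2: substrate peptide 500 nM and SAM 20 uM, 2 h RT. Step 3: anti-H3K9me1 antibody and AlphaScreen beads, 10 min, then plate read.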
Coupling enz = qHTS Assay for Inhibitors of Fructose-1,6-bisphosphate Aldolase from Giardia Lamblia: Coupling assay counterscreen | coupling enzyme system counterscreen, AmpLite Red fluorescence | activity change, negative = inhibition, % at 58.2 µM, hits read low | 290,000 compounds, 0.67% hits; in the data active = activity change below about -30%
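Compounds tested against the coupling enzymes alone at 57.5 uM final; readout was AmpLite Red fluorescence (525/598 nm) after 20 min at RT.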
Tau FP inhib = qHTS for Inhibitors of Tau Fibril Formation, Fluorescence Polarization. K18 P301L tau heparin fibrillization, Alexa594 FP, 6 h. Potency, µM (series often up to 57.7 µM), most hits filed as inhibitors. 280,000 compounds, 0.39% hits. AID 1468, 2008; note: nearly all actives have a fitted effect of over 55% in size
Target sequence (P10636 561-689 P618L limits assumed): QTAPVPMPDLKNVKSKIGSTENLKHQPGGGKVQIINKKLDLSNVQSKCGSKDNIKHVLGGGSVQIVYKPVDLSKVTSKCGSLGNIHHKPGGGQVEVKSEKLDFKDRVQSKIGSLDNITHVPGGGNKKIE
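Human K18 P301L fragment (15 uM unlabeled plus 0.24 uM Alexa 594-labeled) in 100 mM sodium acetate pH 7 with compound, aggregation induced by 20 uM heparin for 6 hr at 37 C. ThT (30 uM) added for 1 hr, then Alexa 594 FP read.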
Tau fluor cs = Counterscreen qHTS for Inhibitors of Tau Fibril Formation, Fluorescence Polarization; tau K18 P301L Alexa594 fluorescence, heparin fibrillization; Potency, µM (series often up to 57.7 µM); 280,000 compounds, 0.93% hits; note: nearly all actives have a fitted effect of over 55% in size
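Human tau K18 P301L (15 uM unlabeled, 0.24 uM Alexa 594-labeled) in 100 mM sodium acetate pH 7 with 20 uM heparin, 6 hr at 37 C. ThT 30 uM added, 1 hr ambient; Alexa 594 FP and total fluorescence read at 555/632 nm.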
Sfp inh = qHTS Assay for Inhibitors of Bacillus subtilis Sfp phosphopantetheinyl transferase (PPTase); Biochemical Sfp PPTase activity, qHTS; 310,000 compounds, 3.5% hits; Potency, µM, hits mostly inhibitors;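 note: the enzyme is Sfp with the accession as filed and its product quenches rhodamine fluorescence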
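With Hepes-Na pH 7.6 buffer containing 10 mM MgCl2, Sfp (15 nM) modified BHQ-2-YbbR (12.5 uM) using rhodamine-CoA (5 uM). Two reads 30 minutes apart at 525/598 nm yielded each well's rate.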
Tau fibril ThT = qHTS for Inhibitors of Tau Fibril Formation, Thioflavin T Binding; Microtubule-associated protein tau (Homo sapiens), P10636; Potency, µM (top dose mostly 57.4 µM), most hits filed as inhibitors; recombinant tau K18 P301L, heparin-induced fibrillization, ThT fluorescence; 270,000 compounds, 2.1% hits; note: nearly all actives have a fitted effect of over 55% in size
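Fibril formation assay: tau K18 P301L at 15 uM with trace Alexa 594 label, heparin inducer 20 uM, pH 7 sodium acetate buffer, 37 C for 6 hr; endpoint ThT signal.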
Numbers stand for hits; [ ] = remark or other dose. Shown are actives, neighbours in structure and some others; about 11% of the full set was active somewhere. Unless noted, calls come from the whole dose curve; as a rule, active = well fitted curve in the direction sought with a large enough effect; inconclusive = small, poorly fitted or top-dose-only effect, or another doubt; inactive = no such curve, though single readings can be large; an effect the other way counts as inactive or inconclusive.

`O=C(CCN1CCOCC1)N1c2ccccc2Sc2ccc(Cl)cc21` gave G9a inh inactive[2.33 µM], Coupling enz inactive and Sfp inh inactive.
`CCN1C(=O)[C@@H]2[C@H]3C(=CC[C@@H]2C1=O)C1(OCCCO1)[C@H]1O[C@@H]1[C@H]3O` gave Coupling enz inactive, Tau FP inhib inconclusive, Tau fluor cs inconclusive, Sfp inh inconclusive and Tau fibril ThT 2.8µM.
Screening Cc1cc(C)cc(NC(=O)C2C3C=CC4(O3)C2C(=O)N(CCCN(C)C)C4C(=O)NC2CCCC(C)C2C)c1 (centres undefined) returned G9a inh inconclusive, Coupling enz inactive and Sfp inh inactive.
For COc1ccc(CC(=O)NNC2=Nc3cccc4cccc2c34)cc1OC the results were G9a inh inactive, Coupling enz inactive, Tau FP inhib inconclusive, Tau fluor cs inconclusive and Sfp inh inactive.
Screening CC(C)(C)C1=CC=C(C(C)(C)C)C(=O)C1=O returned G9a inh 2.2µM, Coupling enz -60, Tau FP inhib 18µM, Tau fluor cs inconclusive, Sfp inh 1.6µM and Tau fibril ThT 18µM.
For CCCCOC(=O)c1cccc(NC(=O)/C=C/c2ccccc2Cl)c1 the results were G9a inh inactive, Tau FP inhib 10µM, Tau fluor cs inconclusive and Tau fibril ThT inactive.
`COc1ccc(-c2c(C)nn(-c3ccccc3)c2NC(C)=O)cc1OC` gave Coupling enz inactive and Sfp inh inactive.
For CCCc1cc(=O)[nH]c(SC(CC)C(=O)Nc2ccccc2C#N)n1 (centres undefined) the results were G9a inh inactive[12.7 µM], Coupling enz inactive, Tau FP inhib inactive, Tau fluor cs inactive, Sfp inh inactive and Tau fibril ThT inactive.
For CCOC(=O)C(C(=O)OCC)c1cc(Br)c2noc3c2c1C(=O)c1ccccc1-3 the results were G9a inh 2.5µM, Coupling enz -64, Tau FP inhib 2.2µM, Tau fluor cs 2.5µM[quencher], Sfp inh 0.71µM and Tau fibril ThT 1.1µM.
`COc1ccc(CCNC(=O)C(C(=O)c2ccccc2)n2ccccc2=O)cc1OC` (centres undefined) gave G9a inh inconclusive, Coupling enz inactive, Tau FP inhib inactive, Tau fluor cs inactive, Sfp inh inactive and Tau fibril ThT inactive.
`NC(=O)CC[C@@H]1NC(=O)[C@@H]2CCCN2C(=O)c2cc([N+](=O)[O-])cc(I)c2NCCC[C@@H](C(=O)NC(CC(=O)O)C(N)=O)NC1=O` (some centres undefined) gave G9a inh inconclusive, Coupling enz inactive, Tau FP inhib inactive, Tau fluor cs inactive, Sfp inh inactive and Tau fibril ThT inactive.
COc1ccc(C(=O)Nc2nnc(S(=O)(=O)N3CCN(c4ccc(F)cc4)CC3)s2)cc1 was read as G9a inh inconclusive, Tau FP inhib inactive, Tau fluor cs inactive and Tau fibril ThT inconclusive.
For N#Cc1c(-c2ccccc2)[nH]c(=O)[nH]c1=O the results were G9a inh inactive, Coupling enz inactive, Tau FP inhib inactive, Tau fluor cs inactive, Sfp inh inactive and Tau fibril ThT inactive.
Screening CC1CCCC(C)N1C(=O)COC(=O)CSc1ccc(C(N)=O)cc1[N+](=O)[O-] (centres undefined) returned G9a inh 44.7µM.
`CC1CCN(CCCN2C(=O)C3C(C(=O)Nc4ccc(Cl)cc4)C4C=CC3(O4)C2C(=O)NC2CCCCC2)CC1` (centres undefined) gave G9a inh 40µM, Coupling enz inactive and Sfp inh inactive.
Screening CCc1ccccc1NC(=O)Nc1cccs1 returned G9a inh 50µM, Coupling enz inactive, Tau FP inhib inactive, Tau fluor cs inactive, Sfp inh 50µM and Tau fibril ThT inactive.
Screening Cc1c(C#N)c(O)n(C)c(=O)c1N=Nc1ccc(S(N)(=O)=O)cc1 returned G9a inh inactive, Coupling enz inactive, Tau FP inhib inactive, Tau fluor cs inactive, Sfp inh inactive and Tau fibril ThT 3.98µM.
`COc1ccc(Cl)cc1NS(=O)(=O)c1ccc2[nH]c3c(c2c1)CCCC3` gave G9a inh inconclusive, Tau FP inhib inactive, Tau fluor cs 8.9µM[quencher] and Tau fibril ThT inactive.
CCCOC(=O)c1cccc(Nc2nc(CCC)cc(=O)[nH]2)c1 was read as G9a inh inactive, Tau FP inhib 22µM, Tau fluor cs inconclusive and Tau fibril ThT inactive.
`Cc1nn(Cc2ccccc2)c2c1C(c1cccc(Cl)c1)C(C#N)=C(N)O2` (centres undefined) gave G9a inh 50µM, Coupling enz inactive, Tau FP inhib inconclusive, Tau fluor cs inconclusive, Sfp inh inactive and Tau fibril ThT inconclusive.
COc1ccc(OC)c(C2C(C(=O)c3cccs3)=C(O)C(=O)N2CCN2CCOCC2)c1 (centres undefined) was read as G9a inh 44.7µM, Coupling enz inactive and Sfp inh inconclusive.
CCOC(=O)c1cc2c(C)nn(-c3ccccc3)c2s1 was read as G9a inh inactive, Coupling enz inactive, Tau FP inhib inactive, Tau fluor cs inactive, Sfp inh inactive and Tau fibril ThT inactive.
Cc1ccc(NC(=O)C(C)OC(=O)Cc2c[nH]c3ccccc23)cc1 (centres undefined) was read as G9a inh inactive.
For COc1ccc(C2CC(=O)N3CN(C4CCCCC4)CSC3=C2C#N)cc1 (centres undefined) the results were G9a inh 1.8µM, Tau FP inhib inconclusive, Tau fluor cs inactive and Tau fibril ThT 18µM.
`COc1ccc2oc(=O)cc(CN3CCN(C(=O)c4ccccc4Br)CC3)c2c1` gave G9a inh inconclusive, Tau FP inhib inactive, Tau fluor cs inactive and Tau fibril ThT inactive.
Cc1ccccc1C(=O)NCCCNC(=O)c1cnccn1 was read as G9a inh inactive, Coupling enz inactive and Sfp inh inactive.
Screening CN(CCCNC(=O)CCC(=O)N1CCOc2ccc(Cl)cc21)Cc1ccccc1 returned G9a inh inactive, Coupling enz inactive and Sfp inh inactive.
Screening CCOc1cc2[nH]c(=S)n(CCCN(CC)CC)c(=O)c2cc1OCC returned G9a inh inconclusive, Coupling enz inactive, Tau FP inhib inactive, Tau fluor cs inactive, Sfp inh inactive and Tau fibril ThT inactive.
Screening CCS(=O)(=O)Nc1ccc2[nH]c(=O)[nH]c2c1 returned G9a inh inactive, Coupling enz inactive, Tau FP inhib inactive, Tau fluor cs inactive, Sfp inh inactive and Tau fibril ThT inactive.
`Cc1ccc(S(=O)(=O)N2CCN(C(=O)CCc3c[nH]c4ccccc34)CC2)c(C)c1` gave G9a inh 8.9µM.
`O=C(NCc1ccco1)/C(=C\c1ccco1)NC(=O)c1ccco1` gave G9a inh 44.7µM, Coupling enz inactive, Tau FP inhib inconclusive, Tau fluor cs inconclusive, Sfp inh 44.7µM and Tau fibril ThT 39.8µM.
COC(=O)CN1C(=O)N(c2ccccc2)C(N(O)C(=O)Nc2ccccc2)C1(C)C (centres undefined) was read as G9a inh 40µM, Coupling enz inactive, Tau FP inhib inactive, Tau fluor cs inactive, Sfp inh inactive and Tau fibril ThT inactive.
Screening CCOc1ccc(NC(=O)Cc2csc(COc3cccc(C)c3)n2)cc1 returned G9a inh inactive, Tau FP inhib inactive, Tau fluor cs inactive and Tau fibril ThT inactive.
`Cc1cc(C)cc(OCC(O)CN2CC(C)OC(C)C2)c1` (centres undefined) gave G9a inh inactive, Coupling enz inactive and Sfp inh inactive.

Source: PubChem
